# Reference: the supplement of paper PMC10037445
# Over roughly 2,900 compounds, “IRF Lucia reporter activity, fold change vs agonist alone” has its median near 0.9; the highest 2% begin near 2.8. Many of the other results were omitted from the sample, so the highest values are more common in it than they were.
# Assays:
# [1] = test system: RAW-Dual; assay: IRF Lucia reporter activity, fold change vs agonist alone; higher = enhanced IRF activity; conditions: agonist: MPLA (TLR4) […]
# Summary of the method: (§1)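 Reporter activity is given as fold change relative to agonist-alone wells. To measure it, 50 nL of library stock was pin-tooled onto RAW-Dual macrophages (50,000 cells/well, DMEM, 384-well plates), a PRR agonist followed 1 h later, and cells stayed at 37 °C, 5% CO2. Twenty hours on, supernatant was assayed for IRF (QuantiLuc luminescence) and NF-κB (QuantiBlue, 620 nm absorbance), and wells under 70% of agonist-control IncuCyte confluency in both mask sets were marked cytotoxic.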
# [2] = test system: RAW-Dual; assay: IRF Lucia reporter activity, fold change vs agonist alone; cytotoxicity flag (confluency mask): not cytotoxic; higher = enhanced IRF activity
# Summary of the method: as §1
# [3] = test system: RAW-Dual; assay: IRF Lucia reporter activity, fold change vs agonist alone; cytotoxicity flag (confluency mask): cytotoxic (confluency <70% of control); higher = enhanced IRF activity
# Summary of the method: as §1
# [4] = library stock concentration (final ~1000-fold dilution): 10 mM, cytotoxicity flag (confluency mask): not cytotoxic
# [5] = agonist: 3'3'-cGAMP (STING) 10 ug/mL
# [6] = library stock concentration (final ~1000-fold dilution): 10 mM, cytotoxicity flag (confluency mask): cytotoxic (confluency <70% of control)
structure (smiles),measurement,setting,value
Cc1ccc2c(=O)c3cccc(CC(=O)O)c3oc2c1C,IRF Lucia reporter activity,[1]; [4],0.965
Cc1ccc2c(=O)c3cccc(CC(=O)O)c3oc2c1C (library stock concentration (final ~1000-fold dilution): 10 mM),IRF Lucia reporter activity,[2]; [5],1.08
same,IRF Lucia reporter activity,[2]; agonist: LPS (TLR4) 0.1 ug/mL,6.08
CCC(=O)N1CCC(Nc2ncnc3c2CN(c2cnc(OC)c(C(F)(F)F)c2)CC3)C1 (configuration not stated) (library stock concentration (final ~1000-fold dilution): 10 mM),IRF Lucia reporter activity,[2]; [5],0.908
same,IRF Lucia reporter activity,[2]; agonist: LPS (TLR4) 0.1 ug/mL,0.847
CCC1(O)C(=O)OCc2c1cc1n(c2=O)Cc2cc3c(CN(C)C)c(O)ccc3nc2-1.Cl (configuration not stated) (library stock concentration (final ~1000-fold dilution): 10 mM),IRF Lucia reporter activity,[3]; [5],2.13
same,IRF Lucia reporter activity,[3]; agonist: LPS (TLR4) 0.1 ug/mL,2.49
CCc1c2c(nc3ccc(O)cc13)-c1cc3c(c(=O)n1C2)COC(=O)C3(O)CC (configuration not stated),IRF Lucia reporter activity,[1]; [4],1.65
CCc1c2c(nc3ccc(O)cc13)-c1cc3c(c(=O)n1C2)COC(=O)C3(O)CC (configuration not stated) (library stock concentration (final ~1000-fold dilution): 10 mM),IRF Lucia reporter activity,[2]; [5],1.24
same,IRF Lucia reporter activity,[2]; agonist: LPS (TLR4) 0.1 ug/mL,1.29
CCC1(O)C(=O)OCc2c1cc1n(c2=O)Cc2cc3c(CN(C)C)c(O)ccc3nc2-1.Cl (configuration not stated),IRF Lucia reporter activity,[1]; [6],3.1
CCc1c2c(nc3ccc(OC(=O)N4CCC(N5CCCCC5)CC4)cc13)-c1cc3c(c(=O)n1C2)COC(=O)C3(O)CC.Cl.O.O.O (configuration not stated),IRF Lucia reporter activity,[1]; [4],1.15
CCC1(O)C(=O)OCc2c1cc1n(c2=O)Cc2cc3cc(O)ccc3nc2-1 (configuration not stated) (library stock concentration (final ~1000-fold dilution): 10 mM),IRF Lucia reporter activity,[2]; [5],0.975
same,IRF Lucia reporter activity,[2]; agonist: LPS (TLR4) 0.1 ug/mL,0.604
same,IRF Lucia reporter activity,[3]; [5],2.36
same,IRF Lucia reporter activity,[3]; agonist: LPS (TLR4) 0.1 ug/mL,1.76
CCC1(O)C(=O)OCc2c1cc1n(c2=O)Cc2cc3cc(O)ccc3nc2-1 (configuration not stated),IRF Lucia reporter activity,[1]; [6],2.58
same,IRF Lucia reporter activity,[1]; [4],1.03
CCC1(O)C(=O)OCc2c1cc1n(c2=O)Cc2cc3c(CN(C)C)c(O)ccc3nc2-1 (configuration not stated) (library stock concentration (final ~1000-fold dilution): 10 mM),IRF Lucia reporter activity,[2]; [5],2.77
same,IRF Lucia reporter activity,[2]; agonist: LPS (TLR4) 0.1 ug/mL,3.25
CCc1c2c(nc3ccc(OC(=O)N4CCC(N5CCCCC5)CC4)cc13)-c1cc3c(c(=O)n1C2)COC(=O)C3(O)CC.Cl.O.O.O (configuration not stated) (library stock concentration (final ~1000-fold dilution): 10 mM),IRF Lucia reporter activity,[2]; [5],0.87
same,IRF Lucia reporter activity,[2]; agonist: LPS (TLR4) 0.1 ug/mL,1.1
COc1ccc2cc1Oc1ccc(cc1)CC1c3cc(c(OC)cc3CCN1C)Oc1c(OC)c(OC)cc3c1C(C2)N(C)CC3 (configuration not stated),IRF Lucia reporter activity,[1]; [4],1.07
COc1ccc2cc1Oc1ccc(cc1)CC1c3cc(c(OC)cc3CCN1C)Oc1c(OC)c(OC)cc3c1C(C2)N(C)CC3 (configuration not stated) (library stock concentration (final ~1000-fold dilution): 10 mM),IRF Lucia reporter activity,[2]; [5],1.01
same,IRF Lucia reporter activity,[2]; agonist: LPS (TLR4) 0.1 ug/mL,0.352
Cn1c(=O)cc(N2CCCC(N)C2)n(Cc2cc(F)ccc2C#N)c1=O.O=C(O)CCC(=O)O (configuration not stated) (library stock concentration (final ~1000-fold dilution): 10 mM),IRF Lucia reporter activity,[2]; [5],1.04
same,IRF Lucia reporter activity,[2]; agonist: LPS (TLR4) 0.1 ug/mL,1.26
Cn1c(=O)cc(N2CCCC(N)C2)n(Cc2cc(F)ccc2C#N)c1=O.O=C(O)CCC(=O)O (configuration not stated),IRF Lucia reporter activity,[1]; [4],1.13
CCC(C)CC(C)CCCCCCCCC(=O)NC1CC(O)C(NCCN)NC(=O)C2C(O)CCN2C(=O)C(C(O)CCN)NC(=O)C(C(O)C(O)c2ccc(O)cc2)NC(=O)C2CC(O)CN2C(=O)C(C(C)O)NC1=O (configuration not stated),IRF Lucia reporter activity,"[1]; library stock concentration (final ~1000-fold dilution): 10 mM water, cytotoxicity flag (confluency mask): not cytotoxic",1.21
CCC(C)CC(C)CCCCCCCCC(=O)NC1CC(O)C(NCCN)NC(=O)C2C(O)CCN2C(=O)C(C(O)CCN)NC(=O)C(C(O)C(O)c2ccc(O)cc2)NC(=O)C2CC(O)CN2C(=O)C(C(C)O)NC1=O (configuration not stated) (library stock concentration (final ~1000-fold dilution): 10 mM water),IRF Lucia reporter activity,[2]; [5],0.923
same,IRF Lucia reporter activity,[2]; agonist: LPS (TLR4) 0.1 ug/mL,0.909
Cn1cnc2c(F)c(Nc3ccc(Br)cc3F)c(C(=O)NOCCO)cc21,IRF Lucia reporter activity,[1]; [4],2.67
Cn1cnc2c(F)c(Nc3ccc(Br)cc3Cl)c(C(=O)NOCCO)cc21,IRF Lucia reporter activity,[1]; [4],2.77
Cn1cnc2c(F)c(Nc3ccc(Br)cc3Cl)c(C(=O)NOCCO)cc21 (library stock concentration (final ~1000-fold dilution): 10 mM),IRF Lucia reporter activity,[2]; [5],0.69
same,IRF Lucia reporter activity,[2]; agonist: LPS (TLR4) 0.1 ug/mL,3.1
Cn1cnc2c(F)c(Nc3ccc(Br)cc3F)c(C(=O)NOCCO)cc21 (library stock concentration (final ~1000-fold dilution): 10 mM),IRF Lucia reporter activity,[2]; [5],0.728
same,IRF Lucia reporter activity,[2]; agonist: LPS (TLR4) 0.1 ug/mL,2.67
COCCOc1nc(N)c2[nH]c(=O)n(Cc3ccc(C(=O)O)cc3)c2n1 (library stock concentration (final ~1000-fold dilution): 10 mM),IRF Lucia reporter activity,[2]; [5],1.54
same,IRF Lucia reporter activity,[2]; agonist: LPS (TLR4) 0.1 ug/mL,1.06
COC(C(=O)N1Cc2[nH]nc(NC(=O)c3ccc(N4CCN(C)CC4)cc3)c2C1)c1ccccc1 (configuration not stated) (library stock concentration (final ~1000-fold dilution): 10 mM),IRF Lucia reporter activity,[2]; [5],0.149
same,IRF Lucia reporter activity,[2]; agonist: LPS (TLR4) 0.1 ug/mL,0.162
COC(C(=O)N1Cc2[nH]nc(NC(=O)c3ccc(N4CCN(C)CC4)cc3)c2C1)c1ccccc1 (configuration not stated),IRF Lucia reporter activity,[1]; [4],0.147
